Compound activity from PubChem.
Rows were chosen to be rich in hits. Some 3.1% of all compounds tested hit in one or more screens of this group.
BoNT A protease: inhibitors of Botulinum neurotoxin A light chain protease. inhibition, % at 10 µM. multiplex microsphere protease substrate cleavage, flow cytometry. 360,000 compounds, 0.17% hits; in the data active means inhibition above about 30%; inconclusive means no clear call, values can overlap the other calls; further: plate controls were buffer without enzyme for full effect and enzyme alone for no effect
SSB-PriA inh: blocks PriA binding to SSB C-terminal tail | AlphaScreen SSBct-PriA binding, biotinylated peptide | inhibition, % at 33 µM | 430,000 compounds, 0.6% hits; in the data active means inhibition mostly above about 37%, no sharp cut-off; inactive means mostly below about 20%;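 further: plate controls were negative control peptide for no effect and reference peptide for full effect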
Anthrax LF inh2: anthrax lethal factor protease inhibition. P15917. multiplex microsphere protease cleavage assay, LF. inhibition, % at 10 µM. 360,000 compounds, 0.12% hits. AID 588501; in the data active means inhibition above about 30%; inconclusive means no clear call, values can overlap the other calls; further: plate controls were buffer without enzyme for full effect and enzyme alone for no effect
Target sequence (P15917 whole entry, looked up): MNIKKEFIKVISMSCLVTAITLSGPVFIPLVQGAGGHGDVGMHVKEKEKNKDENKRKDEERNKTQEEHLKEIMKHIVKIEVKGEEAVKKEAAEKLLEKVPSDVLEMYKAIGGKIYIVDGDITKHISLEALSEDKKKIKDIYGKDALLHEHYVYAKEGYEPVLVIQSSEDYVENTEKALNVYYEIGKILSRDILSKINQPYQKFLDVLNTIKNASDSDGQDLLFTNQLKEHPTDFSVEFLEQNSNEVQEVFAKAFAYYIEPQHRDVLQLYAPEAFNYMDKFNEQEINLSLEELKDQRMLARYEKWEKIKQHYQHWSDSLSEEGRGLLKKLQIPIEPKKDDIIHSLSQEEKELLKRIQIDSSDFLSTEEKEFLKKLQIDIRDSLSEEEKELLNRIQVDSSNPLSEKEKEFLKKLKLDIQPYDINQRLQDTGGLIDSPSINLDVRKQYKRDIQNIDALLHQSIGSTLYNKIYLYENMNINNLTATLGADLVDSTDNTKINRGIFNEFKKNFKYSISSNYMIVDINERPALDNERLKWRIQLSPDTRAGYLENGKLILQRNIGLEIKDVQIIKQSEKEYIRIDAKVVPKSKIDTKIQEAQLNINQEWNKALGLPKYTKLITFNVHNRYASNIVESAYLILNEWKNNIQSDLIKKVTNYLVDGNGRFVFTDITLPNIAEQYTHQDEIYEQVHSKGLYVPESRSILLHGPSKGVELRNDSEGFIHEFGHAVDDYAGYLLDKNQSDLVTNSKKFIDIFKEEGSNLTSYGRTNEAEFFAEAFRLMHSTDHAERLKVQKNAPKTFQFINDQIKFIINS
Autofluor counter: compound fluorescence in toxin protease inhibitor counterscreen; compound autofluorescence counterscreen, microsphere flow cytometry; hits give high values; fluorescence intensity (no concentration beside the values); 360,000 compounds, 3.1% hits; in the data active means fluorescence intensity above about 16000; inconclusive means no clear call, values can overlap the other calls
BoNT F protease: blocks Botulinum neurotoxin F light chain protease. Multiplex microsphere protease cleavage assay, flow cytometry. inhibition, % at 10 µM. 360,000 compounds, 0.22% hits. AID 588497; in the data active means inhibition above about 35%, passing the limit was not always enough; inconclusive means no clear call, values can overlap the other calls; further: plate controls were buffer without enzyme for full effect and enzyme alone for no effect
BoNT-A LC CP1: blocks botulinum neurotoxin A light chain protease | shares compounds with BoNT F protease | multiplex microsphere protease assay, flow cytometry | inhibition, % at 10 µM | 720 compounds, 3% hits; in the data active means inhibition above about 32%
BoNTF LC inh 1: inhibitors of Botulinum neurotoxin F light chain protease; inhibition, % at 10 µM; shares compounds with BoNT F protease; multiplex microsphere protease cleavage assay, flow cytometry; 720 tested, under 10 active; AID 602140
LF protease CP1: blocks anthrax lethal factor protease; AID 602142; inhibition, % at 10 µM; shares compounds with BoNT F protease; multiplex microsphere protease cleavage assay, LF; 720 tested, under 10 active
Numbers without * were called inactive; ? = inconclusive; / = no result shown. Unless noted, how the calls were made is not given here.

SMILES	BoNT A protease	SSB-PriA inh	Anthrax LF inh2	Autofluor counter	BoNT F protease	BoNT-A LC CP1	BoNTF LC inh 1	LF protease CP1
Cc1nc(NC(=O)COC(=O)C2CC2C)c(Cl)cc1Cl (stereo unspecified)	0	3	1	3657	-7	/	/	/
COC(=O)COc1ccc(C=NNC(=O)CN(c2ccccc2OC)S(=O)(=O)c2ccccc2)cc1	/	-7	/	/	/	/	/	/
COc1ccc(C2C(=C(O)c3ccc(S(=O)(=O)N4CCOCC4)cc3)C(=O)C(=O)N2CCN2CCOCC2)cc1 (stereo unspecified)	/	-2	/	/	/	/	/	/
Cn1nc(CN(C(=O)Cc2cccs2)C2CCCC2)cc1C1CC1	/	6	/	/	/	/	/	/
Cc1cc(Nc2cccc(F)c2)nc(N2CCOCC2)n1	-3	-17	-2	3819	42*	0	-1	-4
CCOC(=O)CNC(=O)CSc1nnc(-c2ccncc2)o1	/	-20	/	/	/	/	/	/
Cc1cccc(CS(=O)(=O)Nc2ccc3c(c2)OCC(C)(C)C(=O)N3CC(C)C)c1	/	16	/	/	/	/	/	/
CCc1cc(C(=O)c2ccc(Br)cc2)c(NC(=O)CN(CC)CC)s1	-2	1	32*	4112	?	0	-4	-1
CC(C)c1ccc(S(=O)(=O)c2cnc(=S)[nH]c2N)cc1	2	6	-10	3254	37*	3	1	-1
Cc1ccc(-c2cnco2)cc1	?	1	30*	4486	?	1	-2	6
O=C(CSc1nnc2ccc(-c3cccnc3)nn12)Nc1nc2ccccc2s1	/	-11	/	/	/	/	/	/
Cc1ccc(-n2nnc(C(=O)Nc3ccc(S(N)(=O)=O)cc3)c2C)cc1Cl	/	-1	/	/	/	/	/	/
NC(=O)c1ccccc1NC=C1CCCCC1=O	/	-5	/	/	/	/	/	/
COc1cccc(-c2csc(N3CCN(C(=S)Nc4ccccc4)CC3)n2)c1	-2	3	-3	10311	-12	/	/	/
Cc1ccc(C(CC(=O)N2CCCCC2)c2ccccc2)c(O)c1C (stereo unspecified)	10	-2	69*	6356	128*	-1	-6	0
C=CCc1cccc(CNn2cnnc2)c1O	-1	-3	3	4273	43*	-1	0	-4
COc1ccc(/C=C/c2cc(C(F)(F)F)on2)cc1	0	-7	10	3409	40*	-1	-4	-5
COc1cc2c(cc1OC)C(C)N(S(=O)(=O)c1cccs1)CC2 (stereo unspecified)	6	-2	32*	3519	-7	1	-2	-1
Cc1cc(C)n(CCN(C(=O)c2cc3ccccc3oc2=O)c2nc3c(F)cc(F)cc3s2)n1	/	-8	/	/	/	/	/	/
COc1ccc(N2CCN(CC(=O)Nc3ccc(C)cc3Br)CC2)cc1	2	1	-1	3576	0	/	/	/
COc1ccc(SCC2CCN(C(=O)c3cc(C)on3)CC2)cc1	/	-6	/	/	/	/	/	/
COc1ccc(OC)c(Nc2nc(NCCCN(C)C)nc(N)c2[N+](=O)[O-])c1	1	14	31*	3678	?	1	-5	-3
CC(=O)c1c(C)nc(-c2ccc(Cl)cc2)nc1N	5	-6	1	2357	50*	5	24	5
COc1cccc(-c2nc(CS(=O)(=O)CC(=O)NCCCc3ccccc3)c(C)o2)c1	0	13	-2	6143	2	/	/	/
CC(C)c1ccc(-c2cc(C(=O)N3N=C(C(F)F)CC3(O)C(F)F)c3ccccc3n2)cc1 (stereo unspecified)	-1	1	-7	10436	-11	/	/	/
SMILES	BoNT A protease	SSB-PriA inh	Anthrax LF inh2	Autofluor counter	BoNT F protease	BoNT-A LC CP1	BoNTF LC inh 1	LF protease CP1
COc1ccc(C(=O)Nc2nc(-c3ccc([N+](=O)[O-])cc3)c(-c3ccccc3)s2)cc1	29	1	31*	2430	15	24	3	18
CCCn1c(SCC(=O)c2c[nH]c3ccccc23)nnc1-c1ccncc1	53*	11	15	4586	-24	17	-9	17
CS(=O)(=O)Nc1ccc(C2=NN(C(=O)CCCC(=O)O)C(c3cccs3)C2)cc1 (stereo unspecified)	-4	-7	-3	4361	37*	0	-3	-4
O=C(NC1CCCC1)C(c1cccnc1)N(Cc1ccccc1)C(=O)c1csnn1 (stereo unspecified)	1	-1	6	3682	43*	0	0	1
CCN(C(=O)c1ccc(C)c(Br)c1)c1ccccc1	6	-34	1	2754	60*	-1	-2	0
Cc1cc2c(cc1C)N[C@@H](CC(=O)Nc1sc3c(c1C#N)CCCC3)C(=O)N2	/	-16	/	/	/	/	/	/
COc1ccc(OC)c(NC(=O)CC2CCCCN2S(=O)(=O)c2ccc(C)cc2)c1 (stereo unspecified)	/	-2	/	/	/	/	/	/
O=C(CCCc1nc2ccccc2s1)NCc1ccc(F)cc1	3	-4	0	1938	40*	0	-3	-4
